From PubChem BioAssay (NCI) come the findings set out here.

Test [1] can be described thus: NCI Yeast Anticancer Drug Screen. Data for the rad50 strain (AID 155).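 Also: 0% = growth of vehicle-only cultures of the same strain.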 To be noted: S. cerevisiae rad50 strain growth inhibition; at 50.0 µM; stronger effect = higher value. In a few lines: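 A DNA repair-deficient yeast mutant serves as the test organism; compound-induced growth inhibition is calculated against vehicle-treated cells.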
Test [2] in a line: NCI Yeast Anticancer Drug Screen. Data for the sgs1 mgt1 strain (AID 161).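 Also: 0% = growth of cultures given vehicle only.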 Particulars: S. cerevisiae sgs1 mgt1 strain, stronger effect = higher value. In a few lines:
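Yeast cells carrying a defined DNA-repair defect were exposed to test compounds. Growth inhibition was measured relative to vehicle-treated controls.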

The nature of test [3]: NCI Yeast Anticancer Drug Screen. Data for the cln2 rad14 strain (AID 165).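 Also: 0% = growth equal to vehicle treated cultures.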 To be noted: S. cerevisiae cln2 rad14 strain, stronger effect = higher value. In a few lines:
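Yeast carrying cln2 and rad14 alterations (cell cycle control and DNA damage repair) were exposed to compounds. Growth inhibition was measured against vehicle-treated controls.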

Test [4] is described as follows: NCI Yeast Anticancer Drug Screen. Data for the mlh1 rad18 strain (AID 175). Particulars: S. cerevisiae mlh1 rad18 strain growth inhibition, stronger effect = higher value. The essentials: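 Growth inhibition of the yeast strain was measured after compound exposure and expressed relative to vehicle-treated controls. The strain carries defined defects in DNA damage repair.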

Test [5] is described as follows: NCI Yeast Anticancer Drug Screen. Data for the bub3 strain (AID 167). To be noted: S. cerevisiae bub3 mutant strain, stronger effect = higher value. In a few lines:
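Inhibition values come from growth of compound-treated mutant yeast normalised to vehicle-treated controls.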

Test [6] can be described thus: NCI Yeast Anticancer Drug Screen. Data for the mec2-1 strain (AID 157). To be noted: S. cerevisiae mec2-1 strain, stronger effect = higher value. In a few lines:
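mec2-1 yeast strain, carrying an alteration in DNA damage repair or cell cycle control, was exposed to compounds; growth inhibition was measured relative to vehicle-treated controls.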

[7] abbreviates: at 5.0 µM (retest, dose inferred, filed as 0.5).
Setting [8] is: at 50.0 µM (retest, dose inferred, filed as 5.0).

Values joined by “and” are separate entries in the source; they are usually repeats but may differ in a detail not shown here. Equal entries are not always repeated. The panel holds about 79,000 compounds, 15% with a hit somewhere; the sample as a whole holds those more often. Unmarked numbers belong to inactive results. Active and inactive are the calls of the source. Rule as the data show it: active = growth inhibition above about 70%; inactive = the rest.

With `[Br][Co][Br].[NH-]CC[NH-].[NH-]CC[NH-]`, the growth inhibition was 28.4% in test [1], 18.4% in test [2] (at 50.0 µM), -6.95% in test [3] (at 50.0 µM) and 17.8% in test [4] (at 50.0 µM).

On to `Cc1cc(Cc2cc(C)c(NC(=O)C(=O)C3C(=O)NC(=S)NC3=O)c(C(C)C)c2)cc(C(C)C)c1NC(=O)C(=O)C1C(=O)NC(=S)NC1=O`, for which the growth inhibition in test [1] is -20.6%; in test [2] (at 50.0 µM), -18.9%; in test [3] (at 50.0 µM), 21.6%; in test [5] (at 50.0 µM), 8.55%; in test [4] (at 50.0 µM) it was -11.7%.

As for `Cc1cc(C)n(SC(Cl)(Cl)Cl)n1`, the growth inhibition was -12.3% in test [1]; 28.3% in test [6] (at 50.0 µM); -4.6% in test [3] (at 50.0 µM); 7.45% in test [5] (at 50.0 µM); -13.7% in test [4] (at 50.0 µM).

On to `[O-][N+]12CCCCC1C1CC(C2)C2CCCC(c3ccccc3)N2C1` (centres undefined), for which the growth inhibition in test [1] was 3.55%; in test [2] (at 50.0 µM) it was -22.8%; in test [3] (at 50.0 µM), -34.8%; in test [5] (at 50.0 µM), -28%; in test [4] (at 50.0 µM), -59.2%.

As to `CC(=O)CC(=O)Nc1c(C)[c]([Hg][O]C(C)=O)c(C)[c]([Hg][O]C(C)=O)[c]1[Hg][O]C(C)=O`, the growth inhibition in test [6] (setting [7]) was 99% (active); in test [6] (setting [8]), 94% (active); in test [6] (at 50.0 µM), 92.6% (active); in test [2] (setting [7]), 57%; in test [2] (setting [8]) it was 94% (active); in test [2] (at 50.0 µM) it was 92.8% (active). For the same compound, the growth inhibition in test [3] (setting [7]) is 33%; in test [3] (setting [8]) it was 93% (active); in test [3] (at 50.0 µM), 88% (active); in test [5] (setting [7]) it was 99% (active); in test [5] (setting [8]) it was 94% (active); in test [5] (at 50.0 µM), 92.2% (active). Besides, the growth inhibition in test [4] (setting [7]) was 85% (active); in test [4] (setting [8]), 93% (active); in test [4] (at 50.0 µM), 90% (active).

For `C[N+]1([O-])[C@H]2CC(OC(=O)[C@H](CO)c3ccccc3)C[C@H]1[C@H]1O[C@H]12` (some centres undefined), the growth inhibition in test [6] (at 50.0 µM) is -3.35%; in test [2] (at 50.0 µM), -14.9%; in test [3] (at 50.0 µM), -26.5%; in test [5] (at 50.0 µM) it was -34.2%; in test [4] (at 50.0 µM), -10.1%.

Take `C/C=C1/C[N+]2([O-])CC[C@@]34c5ccc(OC)cc5N(C)[C@H]3C2CC1C4C(=O)OC` (some centres undefined): the growth inhibition in test [6] (at 50.0 µM) is -8.05%; in test [2] (at 50.0 µM), -3.1%; in test [3] (at 50.0 µM) it was -6%; in test [5] (at 50.0 µM), -10.8%; in test [4] (at 50.0 µM), 2.25%.

For `CC(C)(C)c1ccc(O)cc1`, the growth inhibition in test [1] was -21.1%; in test [2] (at 50.0 µM), -18.8%; in test [3] (at 50.0 µM), -9.5%; in test [5] (at 50.0 µM), -1.45%; in test [4] (at 50.0 µM), 8.85%.

Regarding `C1N2CN3CN1CN(C2)C3.[Cu+2]`, the growth inhibition in test [1] is -15.4%; in test [2] (at 50.0 µM) it was -14.7%; in test [3] (at 50.0 µM), -8.5%; in test [5] (at 50.0 µM), -15%; in test [4] (at 50.0 µM) it was -6.9%.

In the case of `COc1cc([C@@H]2c3cc(O)c(OC)cc3C[C@H]3C(=O)OC[C@@H]23)ccc1O`, the growth inhibition in test [6] (at 50.0 µM) is -13.7%; in test [2] (at 50.0 µM), 26.2%; in test [3] (at 50.0 µM) it was 10.3%; in test [5] (at 50.0 µM), 25.3%; in test [4] (at 50.0 µM), -1.6%.

With `COc1cc(C2c3[nH]c4ccccc4c3[C@@H](Nc3ccc(C#N)cc3)[C@H]3COC(=O)N23)cc(OC)c1O` (some centres undefined), the growth inhibition was 21% in test [6] (setting [7]); 91% (active) in test [6] (setting [8]); 77.3% (active) in test [6] (at 50.0 µM); -15% in test [2] (setting [7]); 61% in test [2] (setting [8]); 58.8% in test [2] (at 50.0 µM). Besides, the growth inhibition in test [3] (setting [7]) is -3%; in test [3] (setting [8]) it was 57%; in test [3] (at 50.0 µM), 71.4% (active); in test [5] (setting [7]) it was -23%; in test [5] (setting [8]) it was 70% (active); in test [5] (at 50.0 µM), 65.9%. Moreover, the growth inhibition in test [4] (setting [7]) was 21%; in test [4] (setting [8]), 71% (active); in test [4] (at 50.0 µM), 50.8%.

Turning to `CC[n+]1c(-c2ccccc2)c2cc(N)ccc2c2ccc(N)cc21` (tested in a mixture with another compound), the growth inhibition in test [1] was 98.5% (active); in test [2] (at 50.0 µM), 95% (active); in test [3] (at 50.0 µM), 54.5%; in test [5] (at 50.0 µM), 74.9% (active); in test [4] (at 50.0 µM), 85.5% (active).

Regarding `c1cc[c]([Sn]([c]2ccccc2)[c]2ccccc2)cc1.c1cc[c]([Sn]([c]2ccccc2)[c]2ccccc2)cc1`, the growth inhibition in test [6] (setting [7]) is 51%; in test [3] (setting [7]), 9%; in test [5] (setting [7]), 54%.

As for `N#CC(C#N)=Cc1ccc(Cl)o1`, the growth inhibition was 4% in test [6] (setting [7]); 47% in test [6] (setting [8]); 50% in test [6] (at 50.0 µM); 2% in test [2] (setting [7]); 24% in test [2] (setting [8]); 61.8% in test [2] (at 50.0 µM). The growth inhibition was -6% in test [3] (setting [7]); 26% in test [3] (setting [8]); 42.4% in test [3] (at 50.0 µM); -2% in test [5] (setting [7]); 35% in test [5] (setting [8]); 45% in test [5] (at 50.0 µM). The values for the growth inhibition in test [4] (setting [7]), in test [4] (setting [8]) and in test [4] (at 50.0 µM) were 1%, 29% and 82.8% (active), respectively.

In the case of `C/C=C1/CN2CCC34c5ccccc5N(C)C23C2CC1C4(C(=O)OC)C(O)O2` (centres undefined), the growth inhibition in test [1] was -31%; in test [6] (at 50.0 µM) it was -31.8%; in test [3] (at 50.0 µM), -4.2%; in test [5] (at 50.0 µM) it was -8.4%; in test [4] (at 50.0 µM) it was -58.9%.

Consider `[Cl][Sn]([Cl])([c]1ccccc1)[c]1ccccc1.c1ccc2nc(-c3ccc4ccccc4n3)ccc2c1`, for which the growth inhibition is 16% in test [6] (setting [7]); 98% (active) in test [6] (setting [8]); 96% (active) in test [6] (at 50.0 µM); 32% in test [2] (setting [7]); 97% (active) in test [2] (setting [8]); 75.3% (active) in test [2] (at 50.0 µM). The growth inhibition in test [3] (setting [7]) was 6%; in test [3] (setting [8]), 96% (active); in test [3] (at 50.0 µM) it was 45.1%; in test [5] (setting [7]), 5%; in test [5] (setting [8]), 96% (active); in test [5] (at 50.0 µM) it was 59.6%. For the same compound, the growth inhibition is 23% in test [4] (setting [7]), 96% (active) in test [4] (setting [8]) and 93.2% (active) in test [4] (at 50.0 µM).

In the case of `CC(=O)C1(c2ccccc2)CCCN(C)CC1` (centres undefined), the growth inhibition in test [1] is -7.8%; in test [2] (at 50.0 µM), 8.2%; in test [3] (at 50.0 µM), 1.35%; in test [5] (at 50.0 µM), 3.45%; in test [4] (at 50.0 µM) it was -3.45%.

`CCCCN1C(=O)C(=C/C=C/C=C2\Oc3ccccc3N2CCCS(=O)(=O)O)C(=O)N(CCCC)C1=S`: the growth inhibition in test [1] is 18%; in test [2] (at 50.0 µM), 3.75%; in test [3] (at 50.0 µM) it was 15.7%; in test [5] (at 50.0 µM) it was -3.9%; in test [4] (at 50.0 µM) it was 27%.

On to `CCN(CCCl)c1cc(C(N)=O)c([N+](=O)[O-])cc1[N+](=O)[O-]`, for which the growth inhibition in test [6] (at 50.0 µM) was -8.7%; in test [2] (at 50.0 µM), 9%; in test [3] (at 50.0 µM), 3.8%; in test [5] (at 50.0 µM), 5.25%; in test [4] (at 50.0 µM), -19.6%.

Take `COc1cc(=O)oc(/C=C/C=C/C=C/C(C)=C\C2(C)OC(C)C(C)(O)C2O)c1C` (centres undefined): the growth inhibition in test [6] (at 50.0 µM) was -8.35%; in test [2] (at 50.0 µM), 3.35%; in test [3] (at 50.0 µM), -9.4%; in test [5] (at 50.0 µM), -20.4%; in test [4] (at 50.0 µM) it was -0.95%.

With `CCOC(=O)CC(=O)c1ccccc1`, the growth inhibition was 16.9% and -9.6% in test [1]; -17.6% and -2% in test [6] (at 50.0 µM); 14.1% and -15.7% in test [4] (at 50.0 µM).

For `CCOC(=O)C(CC(C)C)NC(=O)C(N)Cc1ccc(N(CCCl)CCCl)cc1` (centres undefined), the growth inhibition in test [1] is -2.4%; in test [2] (at 50.0 µM), -27.1%; in test [3] (at 50.0 µM) it was -17.6%; in test [5] (at 50.0 µM), -30.1%.
